Compound activity (PubChem BioAssay)
Compounds with a hit are over-represented: about 1.5% of the library has one in this group of screens.
PLC-gamma1 inh = PLC-gamma1 enzyme inhibitors, primary screen, biochemical, fluorescence, purified enzyme; 370,000 compounds, 0.84% hits; 1-phosphatidylinositol 4,5-bisphosphate phosphodiesterase gamma-1 (Homo sapiens), P19174; fluorogenic substrate; inhibition, % at 12.2 µM; in the data active means inhibition above about 9.5%
PLC-beta3 inh = human PLC-beta3 inhibitors, primary screen, biochemical, fluorescence | 1-phosphatidylinositol 4,5-bisphosphate phosphodiesterase beta-3 (Homo sapiens), Q01970 | Purified PLC-beta3, fluorogenic substrate | inhibition, % at 12.2 µM | 370,000 compounds, 0.18% hits | AID 720704, 2013;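 further: 0% = median of compound wells on plate and 100% = full blocker control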
DAGLB inh = DAGLB lipase inhibitors, primary screen, biochemical, fluorescence, HTS; 340,000 compounds, 0.059% hits; inhibition, % at 5.17 µM; AID 504411, 2011; HEK293T DAGLB membrane lysate, EnzChek fluorogenic substrate; in the data active means inhibition above about 34%;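 further: 0% = enzyme with vehicle and 100% = wells lacking enzyme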
sPLA2-III inh = human group III sPLA2 inhibitors, primary screen, biochemical, QFRET, BODIPY PC-A2 liposome substrate. inhibition, % at 12.2 µM. Group 3 secretory phospholipase A2 (Homo sapiens), Q9NZ20. AID 743126, 2013. QFRET BODIPY PC-A2 liposome hydrolysis, fluorescence. 370,000 compounds, 0.56% hits;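 active means inhibition above mean plus 3 SD of compounds lying within the high and low control bounds, cut at about 19% in these data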;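 further: 0% = median of test compound wells and 100% = no enzyme DMSO wells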
Target sequence (Q9NZ20 whole entry, looked up): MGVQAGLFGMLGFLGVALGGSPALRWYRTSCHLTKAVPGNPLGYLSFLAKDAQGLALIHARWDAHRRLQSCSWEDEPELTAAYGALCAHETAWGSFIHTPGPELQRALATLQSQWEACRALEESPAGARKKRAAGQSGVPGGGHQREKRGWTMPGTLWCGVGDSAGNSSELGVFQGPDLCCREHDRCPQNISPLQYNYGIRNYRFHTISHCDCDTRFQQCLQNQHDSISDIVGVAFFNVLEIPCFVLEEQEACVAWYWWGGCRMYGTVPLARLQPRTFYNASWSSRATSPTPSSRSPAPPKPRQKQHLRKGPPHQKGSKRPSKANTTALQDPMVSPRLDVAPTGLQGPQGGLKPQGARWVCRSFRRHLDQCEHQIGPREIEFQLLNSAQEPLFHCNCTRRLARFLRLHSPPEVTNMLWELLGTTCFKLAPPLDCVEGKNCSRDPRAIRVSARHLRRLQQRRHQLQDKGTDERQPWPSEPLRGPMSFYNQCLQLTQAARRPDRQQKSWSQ
PLCg1 ctr = PLC-gamma1 enzyme inhibitors, counter-screen for PLC-beta3 inhibitor project, biochemical, fluorescence. shares compounds with PLC-gamma1 inh. purified PLC-gamma1, fluorogenic substrate. inhibition, % at 12.3 µM. 3,300 compounds, 3.1% hits. AID 743258, 2014; in the data active means inhibition above about 9.5%
PLCb3 confirm = PLC-beta3 inhibitor confirmation, biochemical, fluorescence, purified enzyme; shares compounds with PLC-gamma1 inh; fluorogenic substrate fluorescence; inhibition, % at 12.3 µM; 3,300 compounds, 1% hits; AID 743261, 2014
An asterisk follows results filed as active; / = not tested or not shown. Unless noted, no stated cut-off is given here; in the data, active means inhibition above about 11%; inactive means the rest.

SMILES	PLC-gamma1 inh	PLC-beta3 inh	DAGLB inh	sPLA2-III inh	PLCg1 ctr	PLCb3 confirm
N/C(=N\OC(=O)c1ccc2c(c1)OCO2)c1ccncc1	13*	-5	0	7	-4	-2
COc1ccc(S[C@]2(C(=O)N3CCCC3)CC(=O)N(C(=O)CCc3ccccc3)[C@@H]2c2ccc(OC)cc2)cc1	0	0	/	-4	/	/
C/C(=C1\SC(N2CCOCC2)=NC1=O)c1ccc(C)cc1	10*	6	2	1	-3	5
COc1cc(/C=C2\C(=O)N(c3ccccc3)N=C2C)ccc1Oc1ccc([N+](=O)[O-])cc1[N+](=O)[O-]	10*	4	-2	6	2	-1
NC(=O)c1c(N)[nH]c(C(=O)c2ccccc2)c1-c1ccccn1	1	-4	/	-1	/	/
Cc1ccc(-c2nnn(CC(=O)N3CCCCC3)n2)c(-n2cnnn2)c1	8	12*	-1	16	-3	1
CC1(C)CC(=O)C=C(c2ccc(Oc3ccccc3)cc2)C1	10*	1	-5	-4	-2	-2
Nc1c(C(=O)N/N=C/c2ccc([N+](=O)[O-])cc2)cnn1-c1ccccc1	10*	-1	1	5	5	6
CCOc1ccc(N(CC(=O)Nc2c(C)n(C)n(-c3ccccc3)c2=O)S(=O)(=O)c2ccc(C)c(C)c2)cc1	3	-1	/	2	/	/
COc1ccc(C[N+]2=C(N)N[C@@]3(C=C(C)Cn4c(=O)n(-c5ccccc5)c(=O)n43)C2)c(OC)c1	-1	-3	/	-7	/	/
C[C@H]1[C@@H](NC(=O)c2ccc(C(F)(F)F)cc2)CC[C@@]23CCCN2C(=O)CCC[C@@H]13	3	4	/	2	/	/
O=C(COc1ccccc1)NC(=S)Nc1ccc(Br)cn1	0	-5	/	6	/	/
COc1ccccc1CCC[C@H](CCS(=O)(=O)C(C)C)CC1CCCCC1	-1	-2	/	-1	/	/
Cc1ccc(-c2cc3c(nn2)-c2ccccc2C3=O)cc1	3	0	-3	5	/	/
Cc1noc(C)c1-c1nnc(-c2ccc(C(F)(F)F)cc2)o1	10*	1	-4	9	5	2
Cn1c(=O)[nH]c(=O)c2c1ncn2CCN1CCOCC1	5	11*	0	7	-4	-4
COc1ccc(CC(N)c2csc(Nc3cccc(OC)n3)n2)cc1 (stereo not drawn)	0	0	/	4	/	/
Oc1ccc2ccccc2c1C=NN1CCN(Cc2ccc(Cl)cc2)CC1	-4	-5	/	-1	/	/
Cc1ccc(-c2nnc(NC(=O)COc3ccc(F)cc3Cl)o2)cc1C	-1	1	/	-8	/	/
C/C(=C1/SC(N2CCOCC2)=NC1=O)c1ccc(Cl)cc1	2	3	0	0	/	/
COc1ccc(C(=O)NCCNC(C)=O)cc1S(=O)(=O)NCc1ccc(Cl)cc1	-3	0	1	6	/	/
CCN(CC)S(=O)(=O)c1ccc(NC(=O)COC(=O)CCc2cc(OC)c(OC)c(OC)c2)cc1	8	11*	1	-30	-3	-3
CCOC(=O)N1C(=O)C2(CCCCC2)N(c2ccccc2Cl)C1=S	11*	2	-5	9	-2	1
Cc1cc(C(=O)N/N=C/c2cccnc2)n[nH]1	10*	-2	3	10	-3	0
CCCCCCC1CC(CSC(=N)N)OC1=O (stereo not drawn)	11*	6	-1	10	7	0
SMILES	PLC-gamma1 inh	PLC-beta3 inh	DAGLB inh	sPLA2-III inh	PLCg1 ctr	PLCb3 confirm
COc1ccc(CNc2nc(NCc3ccc(OC)cc3)c3[nH]cnc3n2)cc1	12*	9	-7	-27	0	-2
Nc1nc(SCC(=O)NCc2ccccc2)[nH]c(=O)c1NC(=O)c1ccccc1F	0	6	0	2	/	/
CNCCC=C1c2ccccc2CCc2ccccc21	12*	0	1	12	-5	-11
O=C1c2cccnc2C(=O)N1c1cccc([N+](=O)[O-])c1	16*	0	-3	2	-2	-3
CCc1ccc(NC(=O)c2cccc(NC3=NC4CS(=O)(=O)CC4S3)c2)cc1 (stereo not drawn)	1	1	-1	-4	/	/
COC(=O)[C@@]12CCCCC3=C1N(CCC3)C(=O)[C@H]2CC(=O)N1CCCC1	-1	-4	/	17	/	/
CC(=O)Nc1ccc(-c2ccnc3c2CC(C)(C(=O)NCc2ccc(N4CCN(C)CC4)cc2)O3)cc1 (stereo not drawn)	0	11*	/	-5	-2	1
C[C@H]1[C@@H](NC(=O)/C=C/c2ccccc2)CC[C@@]23CCCN2C(=O)CCC[C@@H]13	-1	2	/	-5	/	/
COc1cccc2cc3c(nc12)C[C@@H]1CCCC(=O)N2CCC[C@@]12C3	-79	-107	/	3	/	/
COc1ccc(C(C)c2cc3c(cc2OCC(=O)O)OCO3)cc1 (stereo not drawn)	4	21*	/	-2	-1	0
COC(=O)COc1nc(C)c2c(c1C#N)CC(C)(C)OC2	1	11*	-2	7	4	6
O=C(Nc1ccc(F)c(Cl)c1)c1cc(C2CCCN(S(=O)(=O)c3cccc4cccnc34)C2)on1 (stereo not drawn)	1	11*	/	-21	-9	-5
CCc1ccc(C(=O)NNC(=O)c2ccc(OCC(=O)N3CCOCC3)c(OC)c2)cc1	13*	-2	-3	3	0	0
O=C(CN1CCN(Cc2ccc(Cl)cc2)C1=O)NCCCN1CCN(c2ccc(F)cc2)CC1	0	3	3	-10	/	/
COc1cccc(S(=O)(=O)Nc2ccc3c(c2)OCCO3)c1	9.6*	-3	-1	-6	-3	-1
CC(C)C(=O)Oc1ccc(CO)cc1[C@H](CCN(C(C)C)C(C)C)c1ccccc1	3	3	/	-4	/	/
CCN(C(=O)COC(=O)c1ccc(OCc2c(C)noc2C)cc1)c1ccccc1	14*	2	5	-11	-1	0
COc1ccc2ccccc2c1C1CC(=O)N2CN(C)CSC2=C1C#N (stereo not drawn)	11*	4	5	-26	-8	-9
Cc1cc(NC(=O)CN2CCN(C/C=C/c3ccccc3)CC2)c([N+](=O)[O-])cc1C	9.5*	0	-4	6	-3	-3
COC(=O)[C@]12C[C@H](CC(=O)NCCCCc3ccccc3)C(=O)N(Cc3ccco3)C1=C[C@H](COCc1ccccc1)O[C@@H]2C	-2	-3	/	-17	/	/
Cc1ccc(SCC(=O)NCc2ccco2)cc1	3	-1	-6	2	/	/
